beta cell repl: induces beta-cell replication in MIN6 cells; MIN6 cells proliferation, ATPlite luminescence, 48 h; cells starved in 0.2% serum; 100% = growth in 10% serum; proliferation, % at 10 µM; 330,000 tested, 0.29% active;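 active = compounds whose signal lies at least 3.5 SD above the mean of all wells on their plate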;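 also: 0% = DMSO-treated cells in low-serum medium and 100% = 10% serum control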
TAG inh: reduces triacylglycerol accumulation in H9c2 cells; Nile Red lipid (TAG) fluorescence; cells loaded with 200 µM oleic acid; inhibition, % at 12.5 µM; 230,000 tested, 0.66% active; AID 651582;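 active = pattern-corrected inhibition of lipid staining of at least 50% with the nuclear-stain viability signal not falling by more than 50%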;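 also: 0% = DMSO wells and 100% = triacsin C control wells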
hiPSC survival: increases survival of single human iPS cells; 360,000 tested, 0.044% active; survival enhancement, % at 20 µM; AID 602274; hiPSC single-cell survival, ATPlite luminescence; 100% = ROCK inhibitor wells, 0% = DMSO; in the data active = survival enhancement above about 18%;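 also: cells exposed to compounds for 16 hours before the ATP read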
TAG conf: confirmation of triacylglycerol accumulation inhibitors; shares compounds with TAG inh; H9c2 lipid accumulation, Nile Red fluorescence; cells loaded with 200 µM oleic acid; inhibition, % at 12.5 µM; 990 tested, 71% active; AID 651629;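 active = mean inhibition across replicates of 40% or more; inactive = mean inhibition below 40%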;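 also: plate controls were DMSO only wells for no effect and Triacsin C treated wells for full effect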
Starred values were filed as active, the others as inactive; nt = no result shown. An excerpt weighted towards active compounds, which were near 0.71% of everything screened.

SMILES	beta cell repl	TAG inh	hiPSC survival	TAG conf
CN(C)c1ccc(NC(=O)Nc2nc(C(N)C3CCCCC3)cs2)cc1 (stereo unspecified)	nt	74.4*	-4.7	55.6*
CCOc1ccc(NC(=O)CN(C)C(=O)c2cc(-c3ccc(OC)cc3)nc3ccccc23)cc1OCC	-0.1	52.5*	0.3	62.9*
Cc1c(P(=S)(c2ccccc2)c2ccccc2)[n+]2ccccc2n1C/C=C/c1ccccc1	nt	83.4*	-4.1	89.8*
Cc1ccsc1C(=O)N1CCc2ccccc2C1	-1.1	-9.0	-0.3	nt
COC(=O)Cc1ccc(OC2(C)CCN(Cc3ccccc3OC(F)F)C2)cc1 (stereo unspecified)	nt	-11.6	3.6	nt
CCC(C)(C)NC(=O)C(c1sccc1C)N(Cc1ccco1)C(=O)c1csnn1 (stereo unspecified)	0.0	nt	0.0	nt
COc1ccc(CCNC(=O)Nc2nc(C(N)COCc3ccccc3)cs2)cc1OC (stereo unspecified)	nt	9.1	2.8	nt
O=C(c1ccco1)N1CCCC(c2nc3c(nnn3Cc3ccccc3)c(=O)[nH]2)C1 (stereo unspecified)	-1.5	nt	0.2	nt
O=C1C(NS(=O)(=O)c2ccccc2)=C(N2CCN(c3ccc(F)cc3)CC2)C(=O)c2ccccc21	-4.7	27.9	-0.4	nt
COc1ccc(Cn2cc(CN(C)C3CN(Cc4cn(Cc5ccc(OC)cc5)nn4)S(=O)(=O)C3)nn2)cc1 (stereo unspecified)	nt	nt	-0.1	nt
CN1CCN(c2ccc(Cl)cc2NC(=O)c2ccc(S(=O)(=O)N(C)C)cc2)CC1	-2.8	51.8*	-5.0	22.1
C[C@@]12C(=O)Nc3ccc(Cl)cc3C(=O)N1[C@H]1c3cc(Cl)ccc3OC[C@@H]1[C@@H]2c1ccccc1	-6.0	39.4	-1.1	nt
Cc1cn(CC(=O)NCc2nc3ccccc3[nH]2)c(=O)[nH]c1=O	nt	nt	-0.6	nt
COCCN1C(=O)CCC1(C)C(=O)Nc1c(C)cccc1C (stereo unspecified)	nt	nt	5.2	nt
O=C(NCc1ccccc1)c1cc(C2CCCN(S(=O)(=O)c3cccs3)C2)on1 (stereo unspecified)	nt	10.3	-0.1	nt
Cc1cccc(NC(=O)C(C)Sc2nc3ccccc3c(=O)n2CCCN2CCOCC2)c1 (stereo unspecified)	-3.1	52.9*	-0.3	56.9*
N/C(=N\c1nc2ccccc2o1)NC(=O)c1ccc(Cl)cc1	-1.8	nt	-2.1	nt
O=C(CSc1nc(Nc2ccccc2)nc(N2CCOCC2)n1)N1CCCC1	-2.1	71.3*	-0.6	40.9*
O=C(CC[C@H]1O[C@@H](n2ccc(=O)[nH]c2=O)[C@H](O)[C@@H]1O)N[C@H](Cc1ccccc1)C(=O)NCC1CCCO1 (stereo partly specified)	nt	nt	-2.2	nt
COC(=O)c1cc(C(=O)N2CCN(c3cccc(Cl)c3)CC2)cc([N+](=O)[O-])c1	-2.2	63.5*	-2.3	56.3*
COc1ccc(C(=O)N2CCN(c3nc4cc(C)cc(C)c4cc3C#N)CC2)cc1	nt	-4.0	0.7	nt
O=C(NCc1cccnc1)C(=O)NCC1OCCCN1S(=O)(=O)c1cc(F)ccc1F (stereo unspecified)	nt	-3.1	4.4	nt
CN1OC[C@@H]2CN(C(=S)NCCc3ccccc3)[C@H](c3ccc(-n4ccnc4)cc3)C[C@@H]21	nt	nt	-1.0	nt
CCOC(=O)CC1C(=O)NCCN1C(=O)c1ccc(Cl)cc1 (stereo unspecified)	-1.8	nt	0.1	nt
O=C(NCCCN1CCOCC1)c1[nH]c(C(F)(F)F)nc1-c1ccccc1	nt	nt	4.0	nt
CC1(C(=O)NS(=O)(=O)c2ccc(Cl)s2)CCN1C(=O)Cc1ccccc1Cl (stereo unspecified)	nt	-8.6	0.7	nt
CC(C)(C)c1cc(NC(=O)C2(C)CCN2C(=O)C2(c3ccccc3)CCCC2)no1 (stereo unspecified)	nt	52.9*	-0.5	39.5
CCOc1ccc(CCNC(=O)CCC(=O)c2cccs2)cc1OCC	-3.0	16.9	2.3	nt
COCCNC(=O)C1(C)CCCN(C(=O)c2ccc(C(F)(F)F)cc2)C1 (stereo unspecified)	nt	-2.3	6.6	nt

Assay outcomes as filed in PubChem BioAssay.
